Experimental findings from ChEMBL document CHEMBL3988442, “University of Dundee, Small-Polar-MMV Screening Library” (2021) are described below.

The campaign covered roughly 66,000 compounds. About 960 (1.5%) showed an effect of 50% or more. What follows is part of a selection rich in strong results, with near analogues and random picks from the rest.

The subject of the assay is Trypanosoma brucei. The experiment in a line: Trypanosoma brucei 72 hour study. It is filed as functional, organism-based. On the set-up: scale not given: in the data most compounds retested in dose-response had high values.

With `CC(C)Cc1cc(CNC(=O)c2ccccc2C2CCNC2)no1` (stereo not drawn), for the setting “30 µM, 30.03 µM”, the “Percent Effect” value is -25.71%.
`CN(Cc1ccc2c(c1)OCO2)C(=O)c1ccc(=O)n(C)c1`: for the setting “30.3 µM, […]”, the “Percent Effect” value was -33.31%.
Regarding `CC(C)OCCCN(Cc1ccncc1)Cc1cccc(F)c1F.Cl`, for the setting “30.3 µM, […]”, the “Percent Effect” value is given as -30.88%.
As to `N#Cc1ccc(S(=O)(=O)NC(=O)c2csc(-c3ccco3)n2)cc1`, the “Percent Effect” value (30.3 µM, […]) came to 2.361%.
Take `CCc1ccc(CN2C[C@@H](C)C3(CCN(CC(=O)N(C)C)C3=O)C2)o1.O=C(O)C(F)(F)F` (stereo partly drawn): the “Percent Effect” value (30.3 µM, […]) was 4.737%.
On to `CC(=O)N1N=C(c2cccs2)OC1C(=O)NCc1ccc(C)o1` (stereo not drawn), for which the “Percent Effect” value is reported as 9.707% (30.3 µM, […]) and -41.55% (10 mM, 10 mM as filed; unlikely as a test dose).
Turning to `COc1ccc(CCC(=O)NCCN2CCC(c3cccs3)CC2)cc1`, the “Percent Effect” value (30 µM, 30.03 µM) is listed as 100%.
`O=C(NCCc1ccccc1)NCCN1CCC(c2cccs2)CC1`: the “Percent Effect” value (30 µM, 30.03 µM) is listed as 47.79%.
On to `CC(=O)NCCN1CCC(c2cccs2)CC1`, for which the “Percent Effect” value (30 µM, 30.03 µM) is on record as -43.56%.
As to `CC1CCCN(Cc2ccnc(-c3cccnc3)n2)C1.O=C(O)CC(O)(CC(=O)O)C(=O)O` (stereo not drawn), under “30.3 µM, […]”, the “Percent Effect” value is 9.831%.
Take `O=C(CCCNC(=O)C1CC1)Nc1cnn(-c2ccccc2Cl)c1`: the “Percent Effect” value (30 µM, 30.03 µM) is reported as 60.12%.
Take `CS(=O)(=O)NCCC(=O)Nc1cnn(-c2ccccc2Cl)c1`: for the setting “30.3 µM, […]”, the “Percent Effect” value is listed as -13.82%.
Consider `O=C(CCN1C(=O)CCC1=O)Nc1cnn(-c2ccccc2Cl)c1`, for which the “Percent Effect” value (30 µM, 30.03 µM) is on record as -41.29%.
As for `O=C(O)C(F)(F)F.O=C(O)C(F)(F)F.O=c1ccc2c(n1Cc1ccncc1)CCN(Cc1ccoc1)CC2`, the “Percent Effect” value (30 µM, 30.03 µM) is -36.06%.
As to `Cl.c1nc(CCC2CCCCN2)cc(N2CCCC2)n1` (stereo not drawn), the “Percent Effect” value (30.3 µM, […]) was -10.52%.
Same read-out and setting: to `CC(C)N1CCC(N2CCC(C(=O)N(C)C)CC2)CC1.O=C(O)C(F)(F)F.O=C(O)C(F)(F)F` belongs -22.06%.
For `COC(=O)C1CCN(C(=O)c2cc(Br)ccc2-n2cnnn2)CC1`, where the note is “30 µM, 30.03 µM”, the “Percent Effect” value is given as -52.11%.
Regarding `NC(=O)N1CCCC(C(=O)N2CCN(c3nsc4ccccc34)CC2)C1` (stereo not drawn), the “Percent Effect” value (30.3 µM, […]) amounted to 39.11%.
For the molecule `CCN1CC(C(=O)N2CCN(c3nsc4ccccc34)CC2)CCC1=O` (stereo not drawn), under “30.3 µM, […]”, the “Percent Effect” value worked out at 18.26%.
In the case of `CC(C)N1CCCC(C(=O)N2CCN(c3nsc4ccccc34)CC2)C1` (stereo not drawn), where the note is “30.3 µM, […]”, the “Percent Effect” value was determined as 50.26%.
Still for that read-out and setting: then `CN(C)C(=O)c1cnc2n1CCN(Cc1cccnc1)C2.O=C(O)C(F)(F)F.O=C(O)C(F)(F)F`, with -389.6%; and `O=C(O)C(F)(F)F.O=C(O)C(F)(F)F.O=C(O)C(F)(F)F.c1ccc(CN2CCc3c(COCC4CC4)cncc3C2)nc1`, with -75.06%.
Turning to `CN1C[C@@H](N)C[C@H]1C(=O)N1CCC(CCCc2ccccc2)CC1`, the “Percent Effect” value (30 µM, 30.03 µM) is -31.74%.
Take `OC1(CN2CCCCC2)CCN(c2ccc(C(F)(F)F)cn2)C1` (stereo not drawn): the “Percent Effect” value (30.3 µM, […]) stood at 3.051%.
As to `N#CC1=C(N)Nn2c(nnc2-c2ccccc2F)S1`, the “Percent Effect” value (30 µM, 30.03 µM) is recorded as -51.04%.
With `CCn1cc(CNc2ccc(Br)c(OC)c2)cn1`, where the note is “30 µM, 30.03 µM”, the “Percent Effect” value is -16.49%.
`CCn1cc(CNc2ccc(F)c(N3CCCS3(=O)=O)c2)cn1`: for the setting “30 µM, 30.03 µM”, the “Percent Effect” value is -16.14%.
Take `CCn1cc(CNc2ccc3nccnc3c2)cn1`: the “Percent Effect” value (30 µM, 30.03 µM) is 99.73%.
Consider `Nc1cc(N2CCC(c3cc(Cc4ccccc4)n[nH]3)CC2)ccn1`, for which, where the note is “30.3 µM, […]”, the “Percent Effect” value is on record as 99.46%.
Same read-out and setting: to `Nc1nccc(N2CCC(c3cc(Cc4ccccc4)n[nH]3)CC2)n1` belongs 36.98%; to `Nc1nc(O)cc(N2CCC(c3cc(Cc4ccccc4)n[nH]3)CC2)n1`, -102.6%.
Same read-out and setting: to `COc1cccc(OC)c1C(=O)NCC(c1cccn1C)N1CCCC1` (stereo not drawn) belongs 99.38%; to `COc1cccc(C(=O)NCC(c2cccn2C)N2CCCC2)c1OC` (stereo not drawn), -16.52%.
As to `COc1ccc(C(=O)NCC(c2cccn2C)N2CCCC2)cc1OC` (stereo not drawn), the “Percent Effect” value (30.3 µM, […]) is -9.189%.
`CO[C@@H]1CCN(C(=O)Cc2ccsc2)[C@H]1Cc1cccnc1.O=C(O)C(F)(F)F`: the “Percent Effect” value (30.3 µM, […]) was -12.88%.
As to `Cc1cccc(COC[C@H]2CC[C@H]3[C@H](CCN3C(=O)CC3CC3)O2)n1.O=C(O)C(F)(F)F`, under “30 µM, 30.03 µM”, the “Percent Effect” value came out at 22.76%.
Take `CCOc1ccc(CN[C@@H]2COC[C@H]2c2ccc(F)cc2)cc1.O=C(O)CC(O)(CC(=O)O)C(=O)O`: the “Percent Effect” value (30.3 µM, […]) was -47.65%.
As to `COCCN1C[C@H]2CC[C@@H]1CN(C(=O)CCn1cc(Cl)cn1)C2`, the “Percent Effect” value (30.3 µM, […]) is 4.772%.
With `Cc1nc2c(c(NCC(O)c3ccccc3Cl)n1)CCNCC2` (stereo not drawn), the “Percent Effect” value (30 µM, 30.03 µM) was -31.73%.
For `Cc1nc2c(c(NCc3nc4ccccc4s3)n1)CCNCC2`, the “Percent Effect” value (30.3 µM, […]) is listed as 53.81%.
As to `Cc1nc2c(c(NCc3cc4ccccc4s3)n1)CCNCC2`, the “Percent Effect” value (30.3 µM, […]) was 99.88%.
As for `Cc1nc2c(c(NCC3Cc4ccccc4CN3C)n1)CCNCC2` (stereo not drawn), the “Percent Effect” value (30.3 µM, […]) is 15.13%.
Turning to `Cc1nc(CNc2nc(-c3ccco3)nc3c2CCNCC3)n[nH]1`, the “Percent Effect” value (30 µM, 30.03 µM) was 14.93%.
On to `Cc1nc2c(c(NCc3ccc(-c4ccccn4)s3)n1)CCNCC2`, for which the “Percent Effect” value (30.3 µM, […]) is 42.43%.
Turning to `CC(C)CN1CCO[C@H]2CCN(c3cnccn3)CC[C@@H]21.O=C(O)C(F)(F)F`, where the note is “30.3 µM, […]”, the “Percent Effect” value is given as -43.11%.
Consider `CCCS(=O)(=O)N1C[C@H]2C[C@H](C(=O)N3CCCC3)[C@@H](C1)O2`, for which the “Percent Effect” value (30.3 µM, […]) was -3.417%.
Take `Cc1occc1C(=O)N1C[C@@H]2OCCN(C(C)C)[C@@H]2C1.O=C(O)C(F)(F)F`: the “Percent Effect” value (30 µM, 30.03 µM) came out at 5.268%.
